Bioassay records from PubChem.
Shiga inhibitor = A qHTS for Small Molecule Inhibitors of Shiga Toxin; Vero cells, Shiga toxin protein synthesis inhibition reporter; inhibition, % at 38.7 µM; hit rate 9.2% among 290,000; in the data active = inhibition mostly above about 28%, no sharp cut-off; inactive = mostly below about 43%; note: 0% is about no effect
FBPA Giardia inh = qHTS Assay for Inhibitors of Fructose-1,6-bisphosphate Aldolase from Giardia Lamblia; purified Giardia FBPA; hit rate 0.71% among 290,000; Potency, µM (doses to about 59.6 µM), for the others: at the top dose activity, negative = inhibition, hits mostly inhibitors; A8B2U2; note: potency is the fitted concentration of half-maximal effect; % is set by controls: 0 for no effect and ±100 for the full control effect; nearly all actives have a fitted effect of over 55% in size
Target sequence (A8B2U2 whole entry, looked up): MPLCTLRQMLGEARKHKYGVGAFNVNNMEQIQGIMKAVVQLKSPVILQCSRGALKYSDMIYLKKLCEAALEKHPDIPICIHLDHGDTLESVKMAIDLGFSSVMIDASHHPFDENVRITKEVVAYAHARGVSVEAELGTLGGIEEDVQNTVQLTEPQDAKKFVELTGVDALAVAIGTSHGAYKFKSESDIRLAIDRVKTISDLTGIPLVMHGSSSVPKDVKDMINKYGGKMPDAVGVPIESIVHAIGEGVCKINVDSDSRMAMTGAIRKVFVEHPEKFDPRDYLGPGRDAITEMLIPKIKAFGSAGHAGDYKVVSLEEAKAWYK
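40 nM FBPA preincubated 10 min at RT with compound (up to 57.5 uM final), then substrate plus GAPDH/TPI/NAD/arsenate coupling and diaphorase/resazurin added. Fluorescence read after 20 min at RT, 525/598 nm.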
NS1 function inh = qHTS Assay for Inhibitors of Influenza NS1 Protein Function; Potency, µM (top dose mostly 46.1 µM), inactives show at the top dose activity, positive = more growth; hit rate 0.4% among 270,000; AID 2326, 2010; calls by dose curve; note: potency is the fitted concentration of half-maximal effect; actives are rising curves; nearly all actives have a fitted effect of over 50% in size
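Growth recovery, yeast-based: influenza A NS1 expressed in S. cerevisiae causes slow growth, and suppressors are detected by OD600. The parent strain without NS1 is used as positive control.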
LmPK inhibitor = qHTS Assay for Inhibitors of Leishmania Mexicana Pyruvate Kinase (LmPK); purified LmPK, Kinase-Glo ATP luminescence, 1 h; AID 1721, 2009; hit rate 0.37% among 290,000; Potency, µM (series often up to 57.5 µM), for the others: top-dose activity change, negative = inhibition, most hits filed as inhibitors; Q27686; note: potency is the fitted concentration of half-maximal effect; % is set by controls: 0 for no effect and ±100 for the full control effect
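Pyruvate kinase activity monitored as ATP production (luciferase luminescence). Conditions: 0.1 nM enzyme, 0.5 mM PEP, 0.1 mM ADP, 1 h, RT; normalized against uninhibited and no-enzyme wells.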
CHX counter = Cycloheximide Counterscreen for Small Molecule Inhibitors of Shiga Toxin | max response, % | cell reporter, cycloheximide protein synthesis inhibition counterscreen | hit rate 12% among 300,000 | AID 2314, 2010; in the data active = max response mostly above about 13%, no sharp cut-off; inactive = mostly below about 14%; note: read at 38.3 µM for the half of the compounds with a filed dose; 0% is about no effect
Active calls of the source: *; u = inconclusive; x = not tested or not shown; [ ] = another dose, or the depositor's remark. In the library only some 14% were active in any assay of this set; here they are far more common. Unless noted, calls come from the whole dose curve; as a rule, active = well fitted curve in the direction sought with a large enough effect; inconclusive = small, poorly fitted or top-dose-only effect, or another doubt; inactive = no such curve, though single readings can be large; an effect the other way counts as inactive or inconclusive.

SMILES	Shiga inhibitor	FBPA Giardia inh	NS1 function inh	LmPK inhibitor	CHX counter
O=C(CNC(=O)c1cccs1)c1ccc(Br)cc1	109*	-1%	-7%	-1%	39*
COc1cc(C(=O)N/N=C(\C)c2ccc(NC(=O)Cc3ccccc3)cc2)ccc1O	45*	x	4%	2%	39*
C[C@H]1Cc2c(COc3ccccc3)nc3c(c2CO1)CN(S(=O)(=O)c1ccc2c(c1)OCCN2C)CC3	x	4%[12.9 µM]	x	-2%[11.5 µM]	x
COc1ccc(NC(=O)C(c2ccc(Cl)cc2)C(C)C)cn1 (centres undefined)	-8	-12%	-53%	1%	7
O=C(c1ccc2c(c1)OCCCO2)N1CCCCC1	35	8%	3%	-12%	30
OC(COc1ccc(OCc2ccccc2)cc1)CN1CCOCC1 (centres undefined)	36	-2%	1%	-12%	20*
O=S(=O)(c1ccc(NC(=S)NCc2ccc(F)cc2)cc1)N1CCOCC1	-8	x	14%	-2%	-3
CCOC(=O)c1c(S(=O)(=O)NCC(=O)Nc2cc(C)ccn2)c(C)n(C)c1C	42	12%	2%	3%	13*
CC(C)[C@@]1(NC(=O)[C@@H]2C[C@@H]3c4cccc5[nH]cc(c45)C[C@H]3N(C)C2)O[C@@]2(O)[C@@H]3CCCN3C(=O)[C@H](Cc3ccccc3)N2C1=O	-3	-9%	-1%	-12%	-2
COc1ccc2occ(C(=O)c3ccc(N)cc3)c2c1	71*	-11%	-1%	2%	39*
O=C(CSc1nccn1Cc1ccco1)Nc1ccc(F)cc1	27	x	-8%	-5%	20
CNC(=O)c1ccccc1NC(=O)c1c(O)c2c([nH]c1=O)CCCC2	14	10%	-15%	0%	10
Cc1cc(Cl)ccc1Nc1sc(C(=O)c2cc3cc(Cl)ccc3o2)c(N)c1C#N	x	x	-5%	x	x
Cc1cccc(-c2noc(CCC(=O)NCc3ccccc3)n2)c1	-8	15%	-24%	0%	5
Nc1nn(-c2ccccc2)c(N)c1N=Nc1ccccc1	102*	3%	-20%	-1%	51*
O=C(Nc1ccc(OC(F)(F)F)cc1)c1ccc2nccnc2c1	79*	-18%	x	-1%	27*
CCCC(=O)Nc1ccc(NC(=O)c2ccco2)cn1	27*	-2%	-12%	-6%	18*
Cc1ccc(OCc2cccc(S(=O)(=O)N(C)C)c2)c([N+](=O)[O-])n1	-4	x	3%	-3%	-3
c1ccc(CNc2ncnc3c2ncn3C2CCCCO2)cc1 (centres undefined)	52	2%	-4%	18%	32*
O=C(N/N=C\c1ccc(-c2ccccc2[N+](=O)[O-])o1)C1COc2ccccc2O1 (centres undefined)	-14	u	9%	2%	-7
COc1ccc(/C=N/NC(=O)C(=O)Nc2ccccn2)cc1OC	-12	-3%	4%	-2%	-3
CCOC(=O)N1CCN(C(=O)CN(C)S(=O)(=O)c2ccc(F)cc2)CC1	7	9%	-2%	-2%	5
CCOc1cnc(-c2ccc(OC)cc2)o1	55*	3%	-1%	-11%	15*
COc1cc(C=C2C(=O)NC(=O)NC2=O)ccc1OCc1ccc([N+](=O)[O-])cc1	102*	-21%	x	-8%	59*
C/C(=N/NC(=O)c1ccco1)c1ccc(Br)s1	35*	x	-16%	-8%	26*
SMILES	Shiga inhibitor	FBPA Giardia inh	NS1 function inh	LmPK inhibitor	CHX counter
CN(C(=O)CCc1nnc(-c2ccc(-c3ccccc3)cc2)o1)C1CCOCC1	30*	x	15%	-6%	13
COc1ccccc1NC(=O)COC(=O)c1ccccc1OCC(=O)Nc1ccc(SC(F)F)cc1	-11	1%	-6%	6%	-1
COC(=O)N/N=C/c1cccnc1	-7	3%	2%	-2%	-4
O=C(Nc1ccccc1)Nc1ccccc1	93*	-5%	x	x	48*
Cc1ccsc1/C=N\NC(=O)c1ccc2c(c1)OCO2	85*	-4%	-15%	u	35*
COc1cc(C(=O)N(C)CC2CCN(CCc3cccc(C(F)(F)F)c3)CC2)ccc1C	-17	6%	2%	0%	-1
Nc1ccc(N(S(=O)(=O)c2ccccc2)S(=O)(=O)c2ccccc2)c(Cl)c1	x	x	-10%	x	x
COc1ccc2c(c1)S/C(=C\C(=O)c1ccncc1)N2C	110*	-11%	-137%	-1%	47*
Cc1ccccc1NC(=O)c1ccc(-c2ccc(Cl)cc2Cl)o1	41	1%	-66%	1%	21*
Cc1c(CN2CCC(n3nccc3NC(=O)C3CC3)CC2)[nH]c2ccccc12	-12	x	0%	0%	-4
CCc1ccc(NC(=O)[C@H](Cc2ccccc2)NC(=O)C2CCN(C(=O)[C@@H](N)CC(C)C)CC2)cc1	8	-6%	20%	-9%	2
O=C(COC(=O)c1cncc(Br)c1)NC1CCCCC1	2	-1%	x	1%	-6
O=C(Nc1ccc(-c2cscn2)cc1)C1CCCN(Cc2ccccc2)C1 (centres undefined)	19	x	33%	0%	24*
CC(=O)NNc1nc2ccccc2s1	10	-1%	6%	-6%	1
S=C(NC1CCCCC1)c1ccc2c(c1)OCO2	66*	3%	0%	-4%	22*
N#Cc1ccc[n+](CC(=O)c2ccc(NC(=O)c3ccccc3)cc2)c1	32*	-10%	10%	-4%	14
N#C/C(=C\c1ccc(OCc2ccc(F)cc2)cc1)C(=O)Nc1cccc(C(=O)O)c1	42	4%	-46%	2%	3
O=C(N/N=C/c1ccccc1OC(F)F)NC1CCCCC1	11	-2%	1%	0%	2
CN1Cc2sc(NC(=S)NC(=O)c3ccccc3)c(C#N)c2CC1(C)C	56	-23%	2%	-1%	47*
CCc1ccc2nc(NC(=O)Cn3cnc4ccccc4c3=O)sc2c1	53*	0%	6%	-2%	29*
C=Cc1cccc(NC(=O)c2ccc(NC(=O)c3ccco3)cc2)c1	35*	-1%	-29%	8%	19*
Cc1ccc(C2(c3ccc(C)cc3)CC2C(=O)NC(C)C)cc1 (centres undefined)	-3	2%	-3%	4%	-2
Nc1ccc(-c2ccc3ccccc3n2)cc1	71*	u	1%	x	25*
Cc1ccc(C)c(NC(=O)C2CC(=O)N(C3CCCCC3)C2)c1 (centres undefined)	17	10%	0%	3%	-4
